The list is not random: actives were taken first. Their share in the collection is about 2.3%.
ID4 SMM = binders of human ID4 protein; small molecule microarray, Flag-ID4 binding, fluorescence F/B; calls only; P47928; AID 624137; 31,000 compounds, 1.2% hits; call rule not given here;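 further: a binder raises fluorescence above local background on the spot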
Target sequence (P47928 whole entry, looked up): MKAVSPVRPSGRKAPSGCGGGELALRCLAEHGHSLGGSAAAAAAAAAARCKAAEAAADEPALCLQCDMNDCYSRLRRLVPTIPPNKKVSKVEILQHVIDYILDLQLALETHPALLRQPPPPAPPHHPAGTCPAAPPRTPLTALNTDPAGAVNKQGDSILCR
p53 PUMA act = re-activators of the mutant p53 pathway; AID 624151; SW480 PUMA-promoter luciferase, p53 mutant reactivation; activation, % at 9.98 µM; 28,000 compounds, 1.5% hits; in the data active means activation above about 52%
The depositor's hits bear a star; i = inactive; . = no result given; + = active, no number.

SMILES | ID4 SMM | p53 PUMA act
COC(=O)c1ccc(Cl)c(NC(=O)CN(c2ccccc2Br)S(C)(=O)=O)c1 | i | 23.1
C=CCOC(=O)[C@@H]1[C@H]2C(=O)O[C@H](c3ccccc3)[C@H](c3ccccc3)N2[C@H](c2ccc(OCCOC(=O)[C@@H]3C[C@@H]4C(=O)N[C@@H](Cc5ccccc5)C(=O)N4[C@@H]3c3ccc(O)cc3)cc2)[C@@]12C(=O)Nc1ccccc12 | i | .
Cc1nnc(SCc2cc(=O)[nH]c(Nc3nc(C)c4ccccc4n3)n2)s1 | i | 20.3
O=C(CSc1nnnn1-c1ccccc1)Nc1ccc(Cl)c(C(=O)O)c1 | + | 3.4
CCOc1ccc(NC(=O)CSc2nnc(-c3ccc(Cl)cc3)n2C)cc1 | i | 2.5
O=C(O)COc1ccc(NC(=O)c2ccc(NC(=O)c3ccco3)cc2)cc1 | + | -14.2
C[C@H](CO)N1C[C@H](C)[C@H](CN(C)CC2CCCCC2)OCc2cn(nn2)CCCC1=O | i | .
C[C@H]1CN([C@@H](C)CO)C(=O)CCCn2nncc2CO[C@@H]1CN(C)C(=O)Nc1ccccc1F | i | 13.3
COC(=O)c1ccccc1NC(=O)COc1ccc(C(C)C)cc1Br | i | 54.0*
O=c1sc(N2CCN(C3CCCCC3)CC2)nc2ccsc12 | i | 45.5
O=C(CSc1nnnn1-c1ccccc1)Nc1cc(Cl)ccc1C(=O)O | i | -6.1
CCOC(=O)C1=C(C)NC(c2ccccc2)=C(C(=O)OCc2ccc([N+](=O)[O-])cc2)C1C#Cc1ccccc1 (centres undefined) | . | -4.9
Cc1cc(OCC(=O)NCc2ccco2)cc(C)c1Br | i | 24.8
COc1ccc(C(=O)Nc2ccc(C(=O)OCc3cccc([N+](=O)[O-])c3)cc2)cc1 | i | 5.8
COc1cc(S(=O)(=O)n2nnc3ccccc32)c(OC)cc1Cl | + | 5.8
CCOc1ccc(-c2nnc(SCC(=O)c3ccccc3N)n2C)cc1 | i | 67.4*
NCCCCCCNC(=O)[C@@H]1C[C@@H]2C(=O)NCC(=O)N2[C@@H]1c1ccc(O)cc1 | + | .
O=S(=O)(N[C@@H]1CCCN(Cc2cccc(OCCO)c2)C1)c1cc(Cl)ccc1Cl | + | .
COC(=O)CCCCCCC(=O)Nc1ccc(C2OC(CSc3ccccn3)CC(c3ccccc3)O2)cc1 (centres undefined) | i | .
COC(=O)c1ccc(C(=O)OC)c(NS(=O)(=O)c2ccc3c(c2)OCCO3)c1 | i | -13.8
C[C@@H]1CN([C@@H](C)CO)C(=O)CCCn2nncc2CO[C@H]1CN(C)CC1CCCCC1 | + | .
Cc1ccc(-c2cnc(-c3ccc(Br)cc3)o2)cc1 | i | 71.5*
CCOc1ccccc1Nc1nc(N)nc(CSc2nccc(C)n2)n1 | i | 16.3
O=C(OCc1cccc([N+](=O)[O-])c1)c1ccc(NC(=O)c2ccco2)cc1 | i | 69.6*
Cc1ccc(NS(=O)(=O)c2cc(C(=O)Nc3ccccc3C(=O)N3CCCC3)ccc2C)c(C)c1 | i | -6.6
SMILES | ID4 SMM | p53 PUMA act
CCN(CC(=O)Nc1cccc(C)c1)S(=O)(=O)c1ccc(Br)cc1 | i | -13.4
O=C(O)CCCCCCC(=O)Nc1ccc(C2OC(CSCCO)CC(c3ccccc3)O2)cc1 (centres undefined) | + | .
CCn1c(SCC(=O)Nc2cc(C)c(Cl)cc2OC)nnc1-c1cnccn1 | i | -7.0
Cn1ccc2cc(NC(=O)Nc3cccnc3)ccc21 | + | 79.8*
Cc1cc(C)c(NC(=O)CSc2nnc(-c3ccc(Br)cc3)o2)c(C)c1 | i | 0.6
O=C(CSc1nc(Nc2ccccc2)nc(N2CCOCC2)n1)Nc1ccccc1Cl | i | 4.8
COc1cc(NC(=O)COc2ccc(C(C)(C)C)cc2Br)c(OC)cc1Cl | i | 21.3
NCCCCCNC(=O)[C@@H]1C[C@@H]2C(=O)NCC(=O)N2[C@@H]1c1cccc(OCCO)c1 | + | .
CN(C)CCNc1oc(COc2ccc(Br)cc2)nc1C#N | i | 7.2
Cc1cc(C(=O)NN2C3CSC2CS3)no1 | i | -5.8
COc1ccc([N+](=O)[O-])cc1NC(=O)CN(C)S(=O)(=O)c1ccc(Cl)cc1 | i | 10.8
O=C(CSc1nc2ccccc2s1)Nc1ccc(F)c(Cl)c1 | i | -0.4
Cc1ccc(S(=O)(=O)NCC(=O)Nc2ccc(F)cc2F)cc1 | i | -0.8
O=C(NCC(O)c1ccccc1)c1ccc(S(=O)(=O)N2CCOCC2)cc1 (centres undefined) | i | -11.7
Cc1ccccc1-c1nnc(SCC(=O)Nc2cc(C(F)(F)F)ccc2N2CCOCC2)o1 | i | -10.7
CN(C)CCCCNC(=O)[C@@H]1C[C@@H]2C(=O)NCC(=O)N2[C@@H]1c1ccc(O)cc1 | i | .
Cc1ccc2nc(Nc3nc(CSc4nnc(C)s4)cc(=O)[nH]3)nc(C)c2c1 | i | 54.2*
O=[N+]([O-])c1ccccc1OCCCCSc1ncccn1 | i | 23.4
COC(=O)c1c(NC(=O)c2ccc(OC)c(OC)c2)sc2c1C(C(=O)OC)CC2 (centres undefined) | i | 13.1
C[C@H](CO)N1C[C@H](C)[C@@H](CN(C)CC2CCCCC2)OCc2cn(nn2)CCCC1=O | + | .
COC(=O)c1c(NC(=O)CSc2nnc3ccccn23)sc(C)c1C | + | 4.7

Screens deposited in PubChem by Broad Institute.
